Inconclusive results are not listed. Active and inactive are the calls of the source. Calls come from the whole dose curve; as a rule, active = well fitted curve in the direction sought with a large enough effect; inconclusive = small, poorly fitted or top-dose-only effect, or another doubt; inactive = no such curve, though single readings can be large; an effect the other way counts as inactive or inconclusive.

Test [1] is described as follows: qHTS of pediatric cancer cell lines to identify multiple opportunities for drug repurposing: Primary screen for A673 cells (AID 1347092). Note: nearly all actives have a fitted effect of over 45% in size. The method in brief: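 A673 cells (500-1,000 cells/well) were treated 48 hours at 37 degrees C with compounds at 11-point (0.78 nM to 46 µM) or 8-point (0.59 nM to 46 µM) dilutions. Viability read by CellTiter-Glo luminescence; concentration-response curves fitted.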
In general terms: qHTS replaces the single test concentration by a dilution series.

Test [2] in a line: qHTS of pediatric cancer cell lines to identify multiple opportunities for drug repurposing: Primary screen for SK-N-MC cells (AID 1347093). In short, it runs like this:
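Metabolically active cells were quantified by ATP-dependent luminescence (CellTiter-Glo, 15 min at room temperature) following 48 h treatment. Cells had been plated at 500-1,000 per well and settled for 5 h beforehand.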

Test [3] in a line: qHTS of pediatric cancer cell lines to identify multiple opportunities for drug repurposing: Primary screen for BT-37 cells (AID 1347094). The method in brief: (§1)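 ATP-based luminescence (CellTiter-Glo) quantifies viability after a 48-hour exposure. Compounds are dosed across 8 or 11 final concentrations; DMSO and 2.3 µM bortezomib serve as controls.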
A short description of test [4]: qHTS of pediatric cancer cell lines to identify multiple opportunities for drug repurposing: Primary screen for NB-EBc1 cells (AID 1347095). The method in brief:
as §1

Test [5] in a line: qHTS of pediatric cancer cell lines to identify multiple opportunities for drug repurposing: Primary screen for U-2 OS cells (AID 1347096). Note: nearly all actives have a fitted effect of over 50% in size. The method in brief: (§2)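 Cells (500-1,000/well) rested 5 h, then received compounds for 48 h; metabolically active cells were measured by CellTiter-Glo luminescence. Final concentrations spanned up to 46 µM (MIPE, 11-point) or 0.59 nM-46 µM (NPC, 8-point) in primary screens, 11-point in follow-ups.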

The nature of test [6]: qHTS of pediatric cancer cell lines to identify multiple opportunities for drug repurposing: Primary screen for Saos-2 cells (AID 1347097). Note: nearly all actives have a fitted effect of over 40% in size. In short, it runs like this:
as §1

Test [7] is described as follows: qHTS of pediatric cancer cell lines to identify multiple opportunities for drug repurposing: Primary screen for SK-N-SH cells (AID 1347098). Note: nearly all actives have a fitted effect of over 65% in size. The method in brief:
as §2

Test [8] can be described thus: qHTS of pediatric cancer cell lines to identify multiple opportunities for drug repurposing: Primary screen for NB1643 cells (AID 1347099). Note: nearly all actives have a fitted effect of over 50% in size. The method in brief:
as §1

Test [9] is described as follows: qHTS of pediatric cancer cell lines to identify multiple opportunities for drug repurposing: Primary screen for LAN-5 cells (AID 1347100). The method in brief:
as §2

The nature of test [10]: qHTS of pediatric cancer cell lines to identify multiple opportunities for drug repurposing: Primary screen for BT-12 cells (AID 1347101). Note: nearly all actives have a fitted effect of over 25% in size. In short, it runs like this:
as §2

Test [11] can be described thus: qHTS of pediatric cancer cell lines to identify multiple opportunities for drug repurposing: Primary screen for Rh18 cells (AID 1347102). Note: nearly all actives have a fitted effect of over 65% in size. The method in brief: as §2
Test [12] in a line: qHTS of pediatric cancer cell lines to identify multiple opportunities for drug repurposing: Primary screen for OHS-50 cells (AID 1347103). Note: nearly all actives have a fitted effect of over 40% in size. The method in brief:
as §2

Test [13] is described as follows: qHTS of pediatric cancer cell lines to identify multiple opportunities for drug repurposing: Primary screen for RD cells (AID 1347104). Note: nearly all actives have a fitted effect of over 55% in size. In short, it runs like this: as §1
Test [14] can be described thus: qHTS of pediatric cancer cell lines to identify multiple opportunities for drug repurposing: Primary screen for MG 63 (6-TG R) cells (AID 1347105). Note: nearly all actives have a fitted effect of over 50% in size. In short, it runs like this:
as §1

Test [15] can be described thus: qHTS of pediatric cancer cell lines to identify multiple opportunities for drug repurposing: Primary screen for control Hh wild type fibroblast cells (AID 1347106). Note: nearly all actives have a fitted effect of over 55% in size. In short, it runs like this: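 Cells (500-1,000/well) in growth media were settled 5 h at 37 degrees C, then given compounds for 48 h. Viability was read as CellTiter-Glo luminescence. Primary runs used MIPE at 11 points (0.78 nM-46 µM) and NPC at 8 points (0.59 nM-46 µM); follow-ups used 11 points.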

Test [16] can be described thus: qHTS of pediatric cancer cell lines to identify multiple opportunities for drug repurposing: Primary screen for Rh30 cells (AID 1347107). Note: nearly all actives have a fitted effect of over 75% in size. In short, it runs like this: as §2
Test [17] in a line: qHTS of pediatric cancer cell lines to identify multiple opportunities for drug repurposing: Primary screen for Rh41 cells (AID 1347108). Note: nearly all actives have a fitted effect of over 70% in size. The method in brief: as §1
A short description of test [18]: qHTS of pediatric cancer cell lines to identify multiple opportunities for drug repurposing: Confirmatory screen for NB1643 cells (AID 1347109). Note: nearly all actives have a fitted effect of over 45% in size. In short, it runs like this:
as §2

Test [19] can be described thus: qHTS of pediatric cancer cell lines to identify multiple opportunities for drug repurposing: Confirmatory screen for A673 cells (AID 1347110).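 Note: cells exposed to compound for 48 h before the viability read; nearly all actives have a fitted effect of over 65% in size.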 In short, it runs like this:
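A673 cells at 500-1,000 cells/well were dosed 5 h after plating, in dilution series up to 46 uM final; primary runs used 8 or 11 points and confirmatory runs used 11 points. Viability was read by CellTiter-Glo luminescence after 48 h, against DMSO and 2.3 uM bortezomib controls.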

Test [20] can be described thus: qHTS of pediatric cancer cell lines to identify multiple opportunities for drug repurposing: Confirmatory screen for SK-N-MC cells (AID 1347111).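 Note: cells exposed to compound for 48 h before the readout; nearly all actives have a fitted effect of over 70% in size.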 The method in brief: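 Seed 500-1,000 cells/well; rest 5 h at 37 degrees C. Pin-transfer compounds, 11-point titration. Incubate 48 h. Add CellTiter-Glo, 15 min RT, read luminescence.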
Potency is the fitted concentration of half-maximal effect.

With `N[C@H]1CN(c2c(F)cc3c(=O)c(C(=O)O)cn(C4C[C@@H]4F)c3c2Cl)CC12CC2` (some centres not stated), the Potency entry in [1], in [2], in [3], in test [4], in test [5] and in test [6] was “inactive” throughout. The Potency result in [7], in test [8], in test [10], in test [11], in test [12] and in test [13] was “inactive” each time. Besides, the Potency entry in [14], in test [15] and in test [16] was “inactive” each time. Also, the Potency in test [9] was 21100 nM (active).

As for `Cn1cc(CNCC2CCN(c3ncc(C(=O)NO)cn3)CC2)c2ccccc21`, the Potency in [1] was 74.3 nM (active); in [2], 66.2 nM (active); in test [3] it was 109 nM (active); in test [4], 93.5 nM (active); in test [5] it was 469 nM (active); in [6], 148 nM (active). Moreover, the Potency in test [7] is 121 nM (active); in test [8], 148 nM (active); in [9], 52.6 nM (active); in [10], 193 nM (active); in [11], 37.2 nM (active); in [12], 86.3 nM (active). In addition, the Potency in test [13] was 187 nM (active); in [14], 187 nM (active); in [15] it was 2640 nM (active); in [16], 1180 nM (active); in test [17] it was 148 nM (active); in test [18] it was 165 nM (active). Besides, in test [19], the Potency is 104 nM (active).

As for `CN[C@H](CC(C)C)C(=O)N[C@H]1C(=O)N[C@@H](CC(N)=O)C(=O)N[C@@H]2C(=O)N[C@H]3C(=O)N[C@H](C(=O)N[C@H](C(=O)O)c4cc(O)cc(O)c4-c4cc3ccc4O)[C@H](O)c3ccc(c(Cl)c3)Oc3cc2cc(c3O[C@@H]2O[C@H](CO)[C@@H](O)[C@H](O)[C@@H]2O[C@H]2C[C@](C)(N)[C@H](O)[C@H](C)O2)Oc2ccc(cc2Cl)[C@H]1O`, the Potency entry in [1], in test [2], in test [3], in test [4], in [5] and in test [6] was “inactive” each time. The Potency entry in test [7], in test [8], in test [9], in test [10], in test [11] and in test [12] was “inactive” in each case. Moreover, the Potency result in [13], in test [14], in test [15], in test [16] and in test [17] was “inactive” throughout.

Take `C[C@@]12C(=O)OC(=O)[C@@]1(C)C1CCC2O1`: the Potency in test [1] was 4690 nM (active); in test [2] it was 2350 nM (active); in [3] it was 2170 nM (active); in test [4], 2350 nM (active); in test [6], 2960 nM (active); in test [7], 3830 nM (active). Besides, the Potency was 1480 nM (active) in test [8]; 2350 nM (active) in test [9]; 8630 nM (active) in [10]; 1870 nM (active) in test [11]; 2430 nM (active) in [12]; 5900 nM (active) in test [13]. Further, the Potency in test [14] is 1870 nM (active); in test [17] it was 3720 nM (active); in [18], 3290 nM (active); in test [19], 9270 nM (active); in [20] it was 6570 nM (active). Further, in test [5], the Potency result is “inactive”.

As for `Cc1cc(-c2nnc3n2CCCCC3)c(C)n1-c1ccccc1`, the Potency result in test [1], in [2], in test [3], in [4], in test [5] and in test [6] was “inactive” each time. The Potency entry in [7], in test [8], in test [9], in test [10], in [11] and in [13] was “inactive” throughout. Further, the Potency result in test [14], in test [15] and in [17] was “inactive” each time.

`CCC[C@H]1C[C@H](C(=O)N[C@@H]([C@@H]2O[C@@H](SC)[C@@H](O)[C@@H](O)[C@@H]2O)[C@H](C)Cl)N(C)C1`: the Potency entry in test [1], in test [2], in [3], in test [4], in [5] and in [6] was “inactive” each time. In addition, the Potency result in test [7], in [8], in test [9], in test [10], in test [11] and in [13] was “inactive” throughout. Further, the Potency result in test [14], in [15], in [16] and in test [17] was “inactive” in each case.

Turning to `C=CC(=O)Nc1ccc2ncnc(Nc3ccc(OCc4cccc(F)c4)c(Cl)c3)c2c1`, the Potency in [1] was 1 nM (active); in test [2] it was 16.6 nM (active); in test [3] it was 15.3 nM (active); in test [4], 52.6 nM (active); in [5] it was 5900 nM (active); in test [6], 29.6 nM (active). Moreover, the Potency in [7] is 171 nM (active); in test [8] it was 74.3 nM (active); in test [9], 1 nM (active); in test [10], 17.2 nM (active); in test [11] it was 7430 nM (active); in test [13], 29.6 nM (active). Also, the Potency is 296 nM (active) in test [14], 14700 nM (active) in test [18], 3290 nM (active) in test [19] and 7370 nM (active) in [20]. Besides, the Potency result in test [15] was “inactive”.

Consider `CC(=O)O[C@H]1C[C@@H]2CC[C@H]3[C@H]4C[C@H]([N+]5(C)CCCCC5)[C@@H](OC(C)=O)[C@@]4(C)CC[C@@H]3[C@@]2(C)C[C@H]1[N+]1(C)CCCCC1`, for which the Potency entry in [1], in [2], in test [3], in [4], in [5] and in test [6] was “inactive” throughout. Moreover, the Potency entry in test [7], in [8], in test [9], in test [10], in test [11] and in test [12] was “inactive” each time. Also, the Potency result in test [13], in test [14], in test [15], in test [16] and in test [17] was “inactive” throughout.

For `CC(C)(O)Cn1c(NC(=O)c2ccc(-c3cn[nH]c3)s2)nc2cc(CN3CCOCC3)ccc21`, the Potency is 1180 nM (active) in [1]; 2350 nM (active) in [2]; 1090 nM (active) in test [3]; 743 nM (active) in [4]; 1870 nM (active) in test [5]; 743 nM (active) in test [6]. For the same compound, the Potency in test [7] is 1710 nM (active); in test [8], 743 nM (active); in test [9] it was 332 nM (active); in [10] it was 3430 nM (active); in [11] it was 1870 nM (active); in [13], 1870 nM (active). Also, the Potency was 6620 nM (active) in test [15], 329 nM (active) in [18], 1170 nM (active) in test [19] and 1310 nM (active) in test [20]. The Potency result in [16] is “inactive”.

Consider `O=c1c(O)c(-c2ccc(O)c(O)c2)oc2cc(O)ccc12`, for which the Potency in test [1] is 29600 nM (active); in test [2] it was 20900 nM (active); in [3] it was 24300 nM (active); in test [4], 23500 nM (active); in test [6] it was 16600 nM (active); in test [7], 27100 nM (active). For the same compound, the Potency is 20900 nM (active) in [8], 16600 nM (active) in test [9] and 21700 nM (active) in test [12]. For the same compound, in test [5], the Potency result is “inactive”.

The record behind these values is PubChem BioAssay (NCATS).
